Drawing on article PMC12136788, this text covers binding signal for 15 molecules.

Sequences and labels used below:
T1: UNK ZnF1-3 (human, UniProt Q9C0B0 31-174)
T1 sequence: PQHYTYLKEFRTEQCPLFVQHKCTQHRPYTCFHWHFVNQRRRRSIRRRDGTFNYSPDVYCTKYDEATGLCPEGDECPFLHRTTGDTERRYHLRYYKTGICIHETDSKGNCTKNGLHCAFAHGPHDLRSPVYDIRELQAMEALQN

B1: chr1:112309342:112309343:+_ENSG00000064703_ENST00000369702|hu_hu|FALSE|FALSE (ssRNA)
RNA: GGGAGUUCUACAGUCCGACGAUCUCUCCAGUACUCCUCAUAAUCCUGAUAGGUAUCAGAAAAACUCAGACGUAUUUCCCUAUGACAGUCAUACCAAUCAUCUUCCUGGGCUUCAGUCUGCAAUCUGAAGGAAGACCGCCUGGGCAACAGAGGAUUGAGCAUCA
B2: chr2:158287933:158287934:+_ENSMUSG00000027652_ENSMUST00000141497|mus_hu|FALSE|FALSE (ssRNA)
RNA: GGGAGUUCUACAGUCCGACGAUCAAGAGGUUGUUCCAGCAUUGCCAGGAUGACACUGUUAUCCAAGACAAAGUACCGGAAACUAUGCUUGUUUAUGGUUGGCAGCCUGGAGUAUUUAAUCAAAGUGGUCUCAUUCACAAGACUCAACAGAGGAUUGAGCAUCA
B3: chr3:179287964:179287965:+_ENSG00000136518_ENST00000429709|hu_hu|hu_hu_hu_mus_True|28_28 (ssRNA)
RNA: GGGAGUUCUACAGUCCGACGAUCCUUGAGUGGUGAGAUGGCCUCCAUGUUCUCCCUGGGCACGCGGAGGGCAUUGGUGUCUAUGUAGUAGGUGGGCCCGCCCUGCUUGCCUUUAUCACCAUCAAUCUCCAUCAUUGUACUUCCCAACAGAGGAUUGAGCAUCA
B4: chr4:131761308:131761309:-_ENSMUSG00000040025_ENSMUST00000102570|mus_mus|FALSE|FALSE (ssRNA)
RNA: GGGAGUUCUACAGUCCGACGAUCGCUGACUGUCCAUCAAUCAUGGCUCCACCUAAGGAGCUGGGUGCAUAAGCGUAAUUGCUACUAUAUCCAGAGCUUUGAGUAGACUGUCCCUGAGAACUGUUAUUUCCCCAUGCUGAGAAGCAACAGAGGAUUGAGCAUCA
B5: chr11:87793471:87793472:-_ENSMUSG00000020483_ENSMUST00000020775|mus_mus|mus_mus_mus_hu_False|8_68 (ssRNA)
RNA: GGGAGUUCUACAGUCCGACGAUCUGGACUUGAAAAUAAAAGAAUAAGCUGGAUCCCCCACCCCCCCACAGUGUCAACCCUACACGAGAGUUUUGAAGGCGACUCAUGAAAAUCAGCAGCUCAAACGAAUGACAACCCCCCACCCAACAGAGGAUUGAGCAUCA
B6: chr11:87793471:87793472:-_ENSMUSG00000020483_ENSMUST00000020775|mus_mus|mus_mus_mus_hu_False|8_98 (ssRNA)
RNA: B5 RNA with G41A, U44A, A45U, G70U
B7: chr11:87793471:87793472:-_ENSMUSG00000020483_ENSMUST00000020775|mus_mus|mus_mus_mus_hu_False|8_78 (ssRNA)
RNA: B5 RNA with A59C, C60A, C65U, C66U, G70U
B8: chr13:100193624:100193625:-_ENSMUSG00000052727_ENSMUST00000064762|mus_mus|FALSE|FALSE (ssRNA)
RNA: GGGAGUUCUACAGUCCGACGAUCAAACCCUCAGAGUAAAAGAGCAGUGCGAAACAUACGCUUUACAGACGAAAAUAAACUAAAAUGUAAAUUUUGAAAUAAAUAACUAACAUAGAAAAUAAAAUGAGGUCAUUGUUCACUACCCAACAGAGGAUUGAGCAUCA
B9: chr13:100193624:100193625:-_ENSMUSG00000052727_ENSMUST00000064762|mus_mus|motif|central (ssRNA)
RNA: B8 RNA with U80G, A81G
B10: chr16:94651144:94651145:+_ENSMUSG00000040785_ENSMUST00000117648|mus_hu|mus_mus_mus_hu_True|18_58 (ssRNA)
RNA: GGGAGUUCUACAGUCCGACGAUCAUUUUCUUGAAUCAAGUGGCGAAUAACAUAGUCCACUGCUUCAUUUAGAAAAUUUUUGCUAGAAAAACAGGUUGUAUAGUCUUCUGUGCUCAAAACCUUCCAAGAAAGCAAUUCUUUGAGCAACAGAGGAUUGAGCAUCA
B11: chr7:56127975:56127976:+_ENSG00000146731_ENST00000540286|hu_mus|FALSE|FALSE (ssRNA)
RNA: GGGAGUUCUACAGUCCGACGAUCUGGUCCUUUAACCAGUAAAGUGACAGAACGGGGAUUGUUACACUUCUCAAUAAAGGUGAACUUCUCCUCACCCAGUGUAUACUCAUAGACAAGCUCUGCAUGUCCCAAACAGUCAGGAUUCAACAGAGGAUUGAGCAUCA
B12: chr13:100201144:100201145:-_ENSMUSG00000052727_ENSMUST00000064762|mus_hu|FALSE|FALSE (ssRNA)
RNA: GGGAGUUCUACAGUCCGACGAUCCUCCUCCAUAGGUGGUAUCUUAUGUGAUAAACUGGAGUCCUGCAUGUCAGAAGGACUGUAGUCCACUUCAGUUGGCCCAUUUUCAGUGAUGUGAAGCACGCCUGCACCCACUGUAGGGUGCAACAGAGGAUUGAGCAUCA
B13: 95238312_95238432_61_3pUTR_ENSMUSG00000015522_ENSMUST00000090804|mouse|control|control (ssRNA)
RNA: GGGAGUUCUACAGUCCGACGAUCACCCUCGGUGGGAGGGGCAGCCGCCACCGAGCUGGGGGAGGGGAGGGAAGAGCCACUCCGCAGAUUAGGCACCUUACCGCCGCCACCGCUACCGCGGAAUCCAAGAUGGCGGACGCCCACCAACAGAGGAUUGAGCAUCA
B14: chr6:114274515:114274516:-_ENSG00000196591_ENST00000368632|hu_mus|motif|central (ssRNA)
RNA: GGGAGUUCUACAGUCCGACGAUCCAUCACGCGAUCUGUUGUAUAAAAAGCUUCCUCAACACCAUCACCAUGGUGGAUGUCGGUGUCAAUAUAUAAGACUCUCUGAUGAUACUUAAGUAAUUCGAGGAUGGCAAGCACAAUAUCCAACAGAGGAUUGAGCAUCA
B15: chr5:141234466:141234467:-_ENSMUSG00000000149_ENSMUST00000000153|mus_mus|motif|central (ssRNA)
RNA: GGGAGUUCUACAGUCCGACGAUCAGGACAAUAGUCAAGGGUAACAGUGAAAUUAAAAUUAAAAAAAAAAAUACAAACGCCGGAGGUCUGGGAGAAACCUGACUACAAUCUACGUGGAGAAACUUGUAAAUGACUCCAGCCUGGCAACAGAGGAUUGAGCAUCA

Changes are numbered by the printed parent chain. Whole data set: some 24,000 sequences, median “enrichment r” near 0.99, cut for the highest 2% near 3.7. For the sample, the highest values were picked, then their nearest neighbours and some sequences at random.

This assay addresses T1, UNK ZnF1-3. Briefly: nsRBNS (natural sequence RNA bind-n-seq); RBNS binding buffer (assumed for nsRBNS): 25 mM Tris pH 7.5, 150 mM KCl, 3 mM MgCl2, 0.01% Triton X-100, 500 ug/ml BSA, 20 U/ml SUPERase-In, 4 C; UNK is unkempt and MSI1 is Musashi-1; names of the RNAs are library labels; protein concentration not given here; high values mean tight binding.
On to B1, for which the binding signal amounted to 0.941 enrichment R. In the case of B2 it was 0.695 enrichment R; in that of B3, 0.667 enrichment R.

In turn, B4 registered a binding signal of 1.1 enrichment R. In the case of B5 it was 2.23 enrichment R. Next, B6: 4.4 enrichment R; B7: 1.99 enrichment R. Next, B8: 9.34 enrichment R. The molecule B9 displayed a binding signal of 4.16 enrichment R. With B10, the binding signal amounted to 0.507 enrichment R. In the case of B11 it was 0.526 enrichment R; in that of B12, 0.585 enrichment R. Next, B13: 0.955 enrichment R. B14: the binding signal is 1.5 enrichment R. Consider B15, for which the binding signal turned out to be 11.3 enrichment R.
